Test results published in PubChem BioAssay (Tox21).
Results filed as inconclusive are left out. Where a call stands in place of a potency, no number is given. The source made the active and inactive calls. Calls follow the shape of the dose curve; as a rule, active = well fitted cell-killing curve with a large enough effect in the repeat runs; inconclusive = weak or mixed curves, or effect the other way; inactive = flat fitted curve, though single readings scatter.

Assay: qHTS RealTime-Glo MT Cell Viability Assay in HEK293 cells - 32 hour (AID 1224868); also: top concentration of the series differs between compounds; nearly all actives have a fitted effect of over 50% in size
Conditions: RealTime-Glo luminescence; series mostly up to 76.8 µM
Source text: National Center for Advancing Translational Sciences [NCATS]
NIH Chemical Genomics Center [NCGC]
U.S. Environmental Protection Agency [EPA]
National Institutes of Environmental Health Sciences [NIEHS]
National Toxicology Program [NTP]
U.S. Food and Drug Administration [FDA]
Measure of cell viability is critical in the cell-base assay. Analysis of cell viability is necessary for the characterization of cell responses to cytotoxic drugs and environmental stress. A RealTime-Glo MT Cell Viability Assay to monitor cell viability in real time of continues cell culture during 40 hours of compound treatment was used to screen Tox21 10K library compounds in Hek293 cells. The RealTime-Glo MT Cell Viability Assay is a nonlytic, homogeneous, bioluminescent method to measure cell viability in real time using a simple, plate-based method. The assay involves adding NanoLuc luciferase and a cell-permeant prosubstrate to cells in culture. Viable cells reduce the proprietary prosubstrate to generate a substrate for NanoLuc luciferase. This substrate diffuses from cells into the surrounding culture medium, where it is rapidly used by the NanoLuc Enzyme to produce a luminescent signal. The signal correlates with the number of viable cells, making the assay well suited for cytotoxicity studies.
Tox21 Assay Protocol Summary:
The mixture of Hek293 cell suspension and reagents were dispensed at 600cells/6 ul/well in 1536-well tissue culture treated black solid bottom plates using a Multidrop dispenser. After the assay plates were incubated at a 37 C/5% CO2 incubator for 5 hours, 23 nL of compounds dissolved in DMSO, positive and negative controls was transferred to the assay plate by a pintool work station. The plates were incubated at 37 C for 40 hours. The luminescence intensity were measured at 0h, 8h, 16h, 24h, 32h and 40h time points using ViewLux plate reader during compound treatment.
With CCCCCCCCCCCCCCCC(=O)NCCO the Potency was “inactive”. For COc1ccc(N=Nc2cc(C)c(N=Nc3ccc(S(=O)(=O)O)cc3)cc2OC)cc1, the Potency was “inactive”. In the case of CCOC(=O)CCCCCCCCC(=O)OCC, the Potency is reported as “inactive”. In the case of C=COCCOCCOC=C, the Potency is reported as “inactive”. In the case of NC(=O)C1(N2CCCCC2)CCN(CCCC(=O)c2ccc(F)cc2)CC1, the Potency is reported as “inactive”. With CCCO the Potency was “inactive”. With O=CN1CCOCC1 the Potency was “inactive”. For Cc1c(C(C)C)c(=O)n(-c2ccccc2)n1C, the Potency was “inactive”. In the case of CCCCCCCCCCCCCC(=O)OC, the Potency is reported as “inactive”. In the case of CC1(N)CCC(C(C)(C)N)CC1 (stereo not given), the Potency is reported as “inactive”. In the case of Cc1nc2ccccc2c(=O)o1, the Potency is reported as “inactive”. For CCCCC(C)C(=O)O (stereo not given), the Potency was “inactive”. In the case of CCC(O)C(C)(C)C (stereo not given), the Potency is reported as “inactive”. With C=CCOc1c(Br)cc(C(C)(C)c2cc(Br)c(OCC=C)c(Br)c2)cc1Br the Potency was “inactive”. For COCCOCCOCCOC, the Potency was “inactive”. With O=CO the activity change, negative = cytotoxic was 1.16% [at 6.97 µM] (inactive). With CC1=CC[C@H](CC=O)C1(C)C the Potency was “inactive”. In the case of CN[C@@H]1[C@H](O)[C@H](NC)[C@H]2O[C@@]3(O)C(=O)C[C@@H](C)O[C@H]3O[C@@H]2[C@H]1O, the Potency is reported as “inactive”. In the case of O=S(=O)(O)CCO, the Potency is reported as “inactive”. In the case of Cc1cccc(NC(=S)N(C)C)c1, the Potency is reported as “inactive”. In the case of O=C1c2ccccc2-c2ccccc21, the Potency is reported as “inactive”. In the case of CCC(=O)OCCC(C)CCC=C(C)C (stereo not given), the Potency is reported as “inactive”. For Cc1ccc(S(=O)(=O)NC(=O)NC2CCCCCCC2)cc1, the Potency was “inactive”. With O=[Si]=O the Potency was “inactive”. In the case of CCC(C)(C)C1CCC(=O)CC1, the Potency is reported as “inactive”. With CCCCCC1Nc2cc(C(F)(F)F)c(S(N)(=O)=O)cc2S(=O)(=O)N1 (stereo not given) the Potency was “inactive”. In the case of Nc1ccc(S(=O)(=O)Nc2ccccn2)cc1, the Potency is reported as “inactive”. For C=CC(C)(O)CC/C=C(\C)CC (stereo not given), the Potency was “inactive”. With CN[C@@H]1[C@@H](O)[C@@H](O[C@@H]2[C@H](O)[C@H](O[C@H]3OC(CN)=CC[C@H]3N)[C@@H](N)C[C@H]2N)OCC1(C)O (stereo not given in full) the Potency was “inactive”. In the case of CCCCCCCCOC(C)=O, the Potency is reported as “inactive”. For COC(/C=C(\C)CCC=C(C)C)OC, the Potency was “inactive”. In the case of CCC(CO)CO, the Potency is reported as “inactive”. For Cc1cc(C)cc([N+](=O)[O-])c1, the Potency was “inactive”. In the case of CN(C)CCOCCN(C)CCO, the Potency is reported as “inactive”. In the case of O=c1[nH]c(=O)c2[nH]c(=O)[nH]c2[nH]1, the activity change, negative = cytotoxic is reported as 9.11% [at 6.97 µM] (inactive). In the case of CCN(CCO)c1cccc(C)c1, the Potency is reported as “inactive”. With CCOC(=O)CCc1ccccc1 the Potency was “inactive”. With C=CCOCC(O)CCl (stereo not given) the Potency was “inactive”. In the case of Nc1c(NC/C=C\COc2cc(CN3CCCCC3)ccn2)c(=O)c1=O, the activity change, negative = cytotoxic is reported as 2.38% [at 15.8 µM] (inactive). With CCCCC(CC)CNC(=O)CC(C)OC(=O)CCC(=O)O (stereo not given) the Potency was “inactive”.
